Reference: PubChem BioAssay (EPA / NIEHS)
Several values for one entry are separate records, joined by “and”; a condition that tells them apart may be missing. Identical values can stand only once. A structure can be active in one record and inactive in another. Activity calls are given as the source filed them. How the source made its calls: active means hit-call score of the fitted dose curve at least 0.9, where 1 is the maximum; inactive means score below 0.9.

read-out: Monocyte Chemoattractant Protein-1 (MCP1), CCL2 (gene 6347); assay: BSK_SAg_MCP1: BioMAP Diversity Plus: SAg Assay for Monocyte Chemoattractant Protein-1 (MCP1) Biomarker Activity (AID 2283090); details: primary human HUVEC with PBMC; actives raise or lower the signal
In short: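 MCP-1 levels in the endothelial–PBMC SAg co-culture were quantified by ELISA at 24 h post-dosing; both increases and decreases versus DMSO scored. Cytotoxicity monitored by SRB total protein in parallel cultures.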

E-selectin (Homo sapiens), sequence (P16581 whole entry, looked up): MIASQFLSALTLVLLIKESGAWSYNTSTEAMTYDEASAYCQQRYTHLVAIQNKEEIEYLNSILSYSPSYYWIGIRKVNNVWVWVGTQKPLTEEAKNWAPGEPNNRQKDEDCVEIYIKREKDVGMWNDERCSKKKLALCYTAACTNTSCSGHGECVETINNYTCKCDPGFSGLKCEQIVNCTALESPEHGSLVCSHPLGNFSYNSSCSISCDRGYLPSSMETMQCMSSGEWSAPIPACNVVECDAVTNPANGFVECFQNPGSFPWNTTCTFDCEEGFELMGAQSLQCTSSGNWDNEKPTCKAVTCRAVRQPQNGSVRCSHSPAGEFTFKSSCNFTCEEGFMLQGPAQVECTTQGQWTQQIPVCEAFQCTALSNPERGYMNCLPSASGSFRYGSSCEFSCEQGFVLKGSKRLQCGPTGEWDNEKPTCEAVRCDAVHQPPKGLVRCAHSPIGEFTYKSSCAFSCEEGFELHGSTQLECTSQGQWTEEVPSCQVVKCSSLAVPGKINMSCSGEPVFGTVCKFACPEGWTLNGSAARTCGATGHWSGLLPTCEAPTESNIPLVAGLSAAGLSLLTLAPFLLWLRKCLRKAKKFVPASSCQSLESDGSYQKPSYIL

SMILES	outcome	AC50
CC(C)(C)CC(C)(C)c1ccc(O)c(-n2nc3ccccc3n2)c1	inactive	
OCCC(F)(F)C(F)(F)C(F)(F)C(F)(F)C(F)(F)C(F)(F)C(F)(F)C(F)(F)F	inactive	43 µM (active) and 23.1 µM (active)
CCCCC(CC)COC(=O)CCCCC(=O)OCC(CC)CCCC (configuration not stated)	inactive	
CC(C)(C)c1cccc(C(C)(C)C)c1O	inactive	
CCCCCCCCCCCCN1CCCC1=O		29.6 µM (active)
CC(O)CO (configuration not stated)	inactive	
COc1ccc([N+](=O)[O-])cc1N	inactive	
CC(=O)CC(C)(C)O	inactive	
CCCCCCCCOC(=O)CCCCCCCCC(=O)OCCCCCCCC	inactive	
NCC(F)(F)C(F)(F)C(F)(F)C(F)(F)C(F)(F)C(F)(F)C(F)(F)F	inactive	
c1ccc2cc3c(ccc4ccccc43)cc2c1	inactive	
C[C@@H]1C[C@H]2[C@@H]3CCC4=CC(=O)C=C[C@]4(C)[C@@]3(F)[C@@H](O)C[C@]2(C)[C@@]1(O)C(=O)COP(=O)(O)O	inactive	
Oc1cccc(O)c1	inactive	
c1ccc2c(c1)Cc1ccccc1-2	inactive	
CCN(CC)CCNc1ccc(CNC=O)c2sc3ccc(OC)cc3c(=O)c12		20 µM (active)
CC#C[C@]1(O)CC[C@H]2[C@@H]3CCC4=CC(=O)CCC4=C3[C@@H](c3ccc(N(C)C)cc3)C[C@@]21C		31.7 µM (active)

SMILES	outcome	AC50
CCC(C)(C)C1CCC(O)CC1 (configuration not stated)	inactive	
Cc1cc(C)c(O)c(C)c1	inactive	
C#C[C@]1(O)CC[C@H]2[C@@H]3CCC4=CC(=O)CC[C@@H]4[C@H]3CC[C@@]21C		5.76 µM (active)
O=C(OCCOCCOC(=O)c1ccccc1)c1ccccc1	inactive	
CCCCC(CC)COC(=O)CCCCC(=O)OCc1ccccc1 (configuration not stated)	inactive	
O=[N+]([O-])c1ccc(O)cc1	inactive	
C=C(C)C(=O)OCCC(F)(F)C(F)(F)C(F)(F)C(F)(F)C(F)(F)C(F)(F)F	inactive	
NC(=O)N(O)[C@@H]1C=C[C@H](Oc2cccc(Oc3ccc(F)cc3)c2)C1	inactive	
NC(=O)N1C(=O)C(C(=O)c2cc(Cl)cs2)c2cc(F)c(Cl)cc21 (configuration not stated)		5.4 µM (active)
COC(=O)CCCCC(=O)OC	inactive	
CN(C)C=O	inactive	
O=c1c(-c2ccc(O)cc2)coc2cc(O)ccc12	inactive	
Cc1oc(-c2ccccc2)nc1CCOc1ccc(C[C@H](Nc2ccccc2C(=O)c2ccccc2)C(=O)O)cc1		24.1 µM (active)
N#C[C@@H]1CC(F)(F)CN1C(=O)CNC1CC2CCC(C1)N2c1ncccn1 (some centres not stated)		6.57 µM (active)
OCCC(F)(F)C(F)(F)C(F)(F)C(F)(F)C(F)(F)C(F)(F)F	inactive	
c1ccc2c(c1)ccc1ccccc12	inactive	

read-out: E-selectin (Homo sapiens) (UniProt P16581); assay: BSK_SAg_Eselectin: BioMAP Diversity Plus: SAg Assay for Eselectin Biomarker Activity (AID 2283091); details: primary human HUVEC with PBMC; actives raise or lower the signal
In short: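 Human umbilical vein endothelial cells co-cultured with peripheral blood mononuclear cells, SAg system. E-selectin is measured by ELISA 24 h after dosing and fitted bidirectionally against DMSO. Cytotoxicity is checked by SRB staining of parallel cultures.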

SMILES	outcome	AC50
CC(C)(C)CC(C)(C)c1ccc(O)c(-n2nc3ccccc3n2)c1	inactive	
OCCC(F)(F)C(F)(F)C(F)(F)C(F)(F)C(F)(F)C(F)(F)C(F)(F)C(F)(F)F	inactive	39.2 µM (active) and 31.9 µM (active)
CCCCC(CC)COC(=O)CCCCC(=O)OCC(CC)CCCC (configuration not stated)	inactive	
CC(C)(C)c1cccc(C(C)(C)C)c1O	inactive	
CCCCCCCCCCCCN1CCCC1=O		30.3 µM (active)
CC(O)CO (configuration not stated)	inactive	
COc1ccc([N+](=O)[O-])cc1N	inactive	
CC(=O)CC(C)(C)O	inactive	
CCCCCCCCOC(=O)CCCCCCCCC(=O)OCCCCCCCC	inactive	
NCC(F)(F)C(F)(F)C(F)(F)C(F)(F)C(F)(F)C(F)(F)C(F)(F)F	inactive	
c1ccc2cc3c(ccc4ccccc43)cc2c1	inactive	
C[C@@H]1C[C@H]2[C@@H]3CCC4=CC(=O)C=C[C@]4(C)[C@@]3(F)[C@@H](O)C[C@]2(C)[C@@]1(O)C(=O)COP(=O)(O)O		2.96 µM (active) and 1.73 µM (active) and 1.25 µM (active)
Oc1cccc(O)c1	inactive	
c1ccc2c(c1)Cc1ccccc1-2	inactive	
CCN(CC)CCNc1ccc(CNC=O)c2sc3ccc(OC)cc3c(=O)c12		20 µM (active)
CC#C[C@]1(O)CC[C@H]2[C@@H]3CCC4=CC(=O)CCC4=C3[C@@H](c3ccc(N(C)C)cc3)C[C@@]21C		33.4 µM (active)

SMILES	outcome	AC50
CCC(C)(C)C1CCC(O)CC1 (configuration not stated)	inactive	
Cc1cc(C)c(O)c(C)c1	inactive	
C#C[C@]1(O)CC[C@H]2[C@@H]3CCC4=CC(=O)CC[C@@H]4[C@H]3CC[C@@]21C	inactive	
O=C(OCCOCCOC(=O)c1ccccc1)c1ccccc1	inactive	
CCCCC(CC)COC(=O)CCCCC(=O)OCc1ccccc1 (configuration not stated)	inactive	
O=[N+]([O-])c1ccc(O)cc1	inactive	
C=C(C)C(=O)OCCC(F)(F)C(F)(F)C(F)(F)C(F)(F)C(F)(F)C(F)(F)F	inactive	
NC(=O)N(O)[C@@H]1C=C[C@H](Oc2cccc(Oc3ccc(F)cc3)c2)C1	inactive	
NC(=O)N1C(=O)C(C(=O)c2cc(Cl)cs2)c2cc(F)c(Cl)cc21 (configuration not stated)		8.61 µM (active)
COC(=O)CCCCC(=O)OC	inactive	
CN(C)C=O	inactive	
O=c1c(-c2ccc(O)cc2)coc2cc(O)ccc12	inactive	
Cc1oc(-c2ccccc2)nc1CCOc1ccc(C[C@H](Nc2ccccc2C(=O)c2ccccc2)C(=O)O)cc1		31.5 µM (active)
N#C[C@@H]1CC(F)(F)CN1C(=O)CNC1CC2CCC(C1)N2c1ncccn1 (some centres not stated)	inactive	
OCCC(F)(F)C(F)(F)C(F)(F)C(F)(F)C(F)(F)C(F)(F)F	inactive	54.9 µM (active)
c1ccc2c(c1)ccc1ccccc12	inactive	
